Experimental data taken from PubChem BioAssay (Tox21).
Records with an inconclusive call do not appear. Active and inactive are the calls of the source. Calls follow the shape of the dose curve; as a rule, active = well fitted curve in the direction sought with a large enough effect in the repeat runs; inconclusive = weak or mixed curves; inactive = no such curve, though single readings can be large; an effect the other way counts as inactive or inconclusive.

Columns and labels:
[1] = A CellTox Green Cytotoxicity Assay to monitor cytotoxicity in HEK293 cells - 40 hour (AID 1224871); also: nearly all actives have a fitted effect of over 45% in size
Outline: (§1)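 HEK293 cells, 600/well, were preincubated 5 hours and then exposed to compounds at 37 C for up to 40 hours. A cell-impermeant cyanine dye staining dead-cell DNA was read by fluorescence at 0, 8, 16, 24, 32 and 40 h time points.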

[2] = qHTS RealTime-Glo MT Cell Viability Assay in HepG2 cells - 8 hour (AID 1224873); also: nearly all actives have a fitted effect of over 55% in size
Outline: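 HepG2 cells mixed with RealTime-Glo MT reagents (NanoLuc plus cell-permeant prosubstrate) were seeded at 600 cells/well, incubated 5 h at 37 C/5% CO2, then pinned with compounds in DMSO; nonlytic luminescence tracked viability during 40 h treatment.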

[3] = qHTS RealTime-Glo MT Cell Viability Assay in HEK293 cells - 40 hour (AID 1224874); details: RealTime-Glo luminescence; max response: hits give low values; also: nearly all actives have a fitted effect of over 50% in size; also: potency is read from the fitted curve at half-maximal effect
Outline: (§2)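 600 cells/well were plated with the nonlytic NanoLuc/prosubstrate reagent, pre-incubated 5 h, then given 23 nL of compound in DMSO. Incubation at 37 C for 40 h, with luminescence from viable-cell-reduced substrate read repeatedly from 0 h.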

[4] = A CellTox Green Cytotoxicity Assay to monitor cytotoxicity in HepG2 cells - 16 hour (AID 1224876); also: nearly all actives have a fitted effect of over 45% in size
Outline: (§3)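 HepG2 cells, 600/well, preincubated 5 h with CellTox Green dye, then exposed to Tox21 compounds in DMSO at 37 C for up to 40 h. Dead-cell DNA fluorescence read at the indicated time point.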

[5] = qHTS RealTime-Glo MT Cell Viability Assay in HepG2 cells - 32 hour (AID 1224877); also: nearly all actives have a fitted effect of over 55% in size
Outline: (§4)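 Compound treatment began 5 h after plating HepG2 cells (600/well) with NanoLuc luciferase and prosubstrate. Plates stayed at 37 C for 40 h; luminescence was captured at six time points, 0 h through 40 h.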

[6] = A CellTox Green Cytotoxicity Assay to monitor cytotoxicity in HepG2 cells - 24 hour (AID 1224878); also: nearly all actives have a fitted effect of over 45% in size
Outline: as §3

[7] = A CellTox Green Cytotoxicity Assay to monitor cytotoxicity in HEK293 cells - 32 hour (AID 1224881); also: nearly all actives have a fitted effect of over 40% in size
Outline: as §1

[8] = A CellTox Green Cytotoxicity Assay to monitor cytotoxicity in HepG2 cells - 0 hour (AID 1224882); also: nearly all actives have a fitted effect of over 35% in size
Outline: as §3

[9] = A CellTox Green Cytotoxicity Assay to monitor cytotoxicity in HepG2 cells - 32 hour (AID 1224883); also: nearly all actives have a fitted effect of over 50% in size
Outline: as §3

[10] = A CellTox Green Cytotoxicity Assay to monitor cytotoxicity in HEK293 cells - 8 hour (AID 1224884); also: nearly all actives have a fitted effect of over 35% in size; also: potency is read from the fitted curve at half-maximal effect
Outline: as §1

[11] = qHTS RealTime-Glo MT Cell Viability Assay in HepG2 cells - 16 hour (AID 1224885); also: nearly all actives have a fitted effect of over 50% in size
Outline: as §4

[12] = qHTS RealTime-Glo MT Cell Viability Assay in HEK293 cells - 24 hour (AID 1224886); also: nearly all actives have a fitted effect of over 50% in size; also: potency is read from the fitted curve at half-maximal effect
Outline: (§5)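 Quantitative high-throughput screen of the Tox21 10K library in HEK293: cells and RealTime-Glo reagents plated together, compound added at 5 h, luminescence monitored through 40 h at 37 C.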

[13] = qHTS RealTime-Glo MT Cell Viability Assay in HEK293 cells - 8 hour (AID 1224887)
Outline: as §2

[14] = A CellTox Green Cytotoxicity Assay to monitor cytotoxicity in HEK293 cells - 16 hour (AID 1224888); also: nearly all actives have a fitted effect of over 35% in size
Outline: as §1

[15] = A CellTox Green Cytotoxicity Assay to monitor cytotoxicity in HepG2 cells - 8 hour (AID 1224890); also: nearly all actives have a fitted effect of over 45% in size
Outline: as §3

[16] = qHTS RealTime-Glo MT Cell Viability Assay in HEK293 cells - 16 hour (AID 1224872)
Outline: as §5

[17] = A CellTox Green Cytotoxicity Assay to monitor cytotoxicity in HEK293 cells - 24 hour (AID 1224875)
Outline: as §1

[18] = A CellTox Green Cytotoxicity Assay to monitor cytotoxicity in HepG2 cells - 40 hour (AID 1224879); also: nearly all actives have a fitted effect of over 40% in size
Outline: as §3

[19] = qHTS RealTime-Glo MT Cell Viability Assay in HepG2 cells - 0 hour (AID 1224889); also: nearly all actives have a fitted effect of over 50% in size
Outline: as §4

[20] = qHTS RealTime-Glo MT Cell Viability Assay in HEK293 cells - 0 hour (AID 1224880)
Outline: as §2
% is scaled to controls: 0 for no effect and ±100 for the full control effect.

O=[N+]([O-])c1cccc2c([N+](=O)[O-])cccc12
inactive: Potency [1] | Potency [2] | Potency [4] | Potency [5] | Potency [6] | Potency [7] | outcome [8] | Potency [9] | Potency [10] | Potency [11] | Potency [13] | Potency [14] | Potency [15]
active: Potency [3] 49.2 µM | Potency [12] 49.2 µM

CCOP(=S)(Oc1cnc(C(C)(C)C)nc1)OC(C)C (stereo not drawn)
inactive: Potency [16] | Potency [2] | max response [3] -10.5% | Potency [17] | Potency [4] | Potency [5] | Potency [6] | Potency [18] | outcome [8] | Potency [9] | Potency [10] | Potency [11] | Potency [12] | Potency [13] | Potency [14] | Potency [19] | Potency [15]

Nc1n[nH]c(N)n1
inactive: Potency [1] | Potency [2] | Potency [17] | Potency [4] | Potency [5] | Potency [6] | Potency [18] | outcome [8] | Potency [9] | Potency [10] | Potency [11] | Potency [13] | Potency [14] | Potency [19] | Potency [15]

CC1(C)C(=O)NC(=O)NC1=O
active: Potency [10] 49 µM
inactive: Potency [2] | max response [3] -10.9% | Potency [4] | Potency [5] | Potency [6] | Potency [18] | outcome [20] | outcome [8] | Potency [9] | Potency [11] | Potency [13] | Potency [19] | Potency [15]

COc1ccc2c(c1OC)CN1CCc3cc4c(cc3C1C2)OCO4 (stereo not drawn)
inactive: Potency [1] | Potency [2] | Potency [17] | Potency [4] | Potency [5] | Potency [6] | Potency [18] | outcome [20] | Potency [7] | outcome [8] | Potency [9] | Potency [10] | Potency [13] | Potency [14] | Potency [19] | Potency [15]

OC(c1ccc(F)cc1)(c1cncnc1)c1ccccc1Cl (stereo not drawn)
inactive: Potency [2] | max response [3] -29.2% | Potency [17] | Potency [4] | Potency [5] | Potency [6] | Potency [18] | outcome [20] | outcome [8] | Potency [9] | Potency [10] | Potency [11] | Potency [12] | Potency [13] | Potency [14] | Potency [19] | Potency [15]

O=C(Cc1ccccc1)OCc1ccccc1
inactive: Potency [16] | Potency [2] | max response [3] -18.6% | Potency [4] | Potency [5] | Potency [6] | Potency [18] | outcome [20] | outcome [8] | Potency [9] | Potency [10] | Potency [12] | Potency [13] | Potency [14] | Potency [19] | Potency [15]

CC1=C(C(=O)Nc2ccccc2)S(=O)(=O)CCO1
active: Potency [3] 43.6 µM
inactive: Potency [2] | Potency [17] | Potency [4] | Potency [5] | Potency [6] | Potency [18] | Potency [7] | outcome [8] | Potency [9] | Potency [10] | Potency [13] | Potency [14] | Potency [19] | Potency [15]

Cc1ccccc1CO[C@@H]1C[C@@]2(C(C)C)CC[C@]1(C)O2
inactive: Potency [2] | max response [3] -15.4% | Potency [4] | Potency [5] | Potency [6] | Potency [18] | outcome [8] | Potency [9] | Potency [10] | Potency [11] | Potency [13] | Potency [14] | Potency [19] | Potency [15]

CCN(CC)C(=O)[C@@H]1C=C2c3cccc4[nH]cc(c34)C[C@H]2N(C)C1
inactive: Potency [1] | Potency [2] | Potency [4] | Potency [5] | Potency [6] | Potency [18] | outcome [20] | outcome [8] | Potency [9] | Potency [10] | Potency [11] | Potency [13] | Potency [14] | Potency [19] | Potency [15]

CN1C(=S)CN=C(c2ccccc2)c2cc(Cl)ccc21
inactive: Potency [2] | Potency [17] | Potency [4] | Potency [5] | Potency [6] | Potency [18] | outcome [20] | outcome [8] | Potency [9] | Potency [11] | Potency [12] | Potency [13] | Potency [19] | Potency [15]
